Measured values published in publication PMC8384837, “Expanding the binding specificity for RNA recognition by a PUF domain”.

Tests used:
Test in all cases: yeast three-hybrid, YBZ-1, SC-Leu-His + 0.5 mM 3-AT, 4 days
Conditions in all cases: tags: N-Gal4 AD-HA kept; label: inside an RPR1-promoter hybrid RNA with tandem MS2 sites; ssRNA
PUM1 PUF domain R2-LIM = PUM1 PUF domain R2-LIM (Homo sapiens, UniProt Q14671 828-1176, N899L;Y900I;Q903M)
Outline: (§1)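 Matching RNA elements and Pumilio-1 PUF domain libraries, randomized at the three base-contacting residues of every repeat, were co-expressed from a centromeric plasmid in strain YBZ-1 (LexA–MS2 coat fusion, HIS3 reporter). The repeat regions were PCR-amplified and Illumina-sequenced from cells grown four days on SC-Leu (input) or SC-Leu-His + 0.5 mM 3-AT (selection). The interaction score is the log change in variant frequency from input to selection. It is computed in log2, with a pseudocount of 1 for absent variants.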

PUM1 PUF domain R8-LYF = PUM1 PUF domain R8-LYF (Homo sapiens, UniProt Q14671 828-1176, N1122L;Q1126F)
PUM1 PUF domain R8-LYF, sequence (Q14671 828-1176 N1122L/Q1126F): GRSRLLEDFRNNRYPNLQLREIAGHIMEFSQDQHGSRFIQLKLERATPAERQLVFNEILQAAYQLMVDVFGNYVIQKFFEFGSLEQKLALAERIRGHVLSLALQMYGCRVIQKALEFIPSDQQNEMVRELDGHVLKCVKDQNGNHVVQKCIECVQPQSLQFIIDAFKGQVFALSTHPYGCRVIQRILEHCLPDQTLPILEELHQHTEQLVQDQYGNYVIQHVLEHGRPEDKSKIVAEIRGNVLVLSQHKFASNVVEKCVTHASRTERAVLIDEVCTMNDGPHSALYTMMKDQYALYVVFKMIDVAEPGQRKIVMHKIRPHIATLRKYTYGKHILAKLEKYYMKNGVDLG
Outline: as §1

PUM1 PUF domain R8-HWP = PUM1 PUF domain R8-HWP (Homo sapiens, UniProt Q14671 828-1176, N1122H;Y1123W;Q1126P)
PUM1 PUF domain R8-HWP, sequence (Q14671 828-1176 N1122H/Y1123W/Q1126P): as the sequence (Q14671 828-1176 N1122L/Q1126F) above, with L295H, Y296W, F299P counted along it
Outline: as §1

PUM1 PUF domain R5-RPM = PUM1 PUF domain R5-RPM (Homo sapiens, UniProt Q14671 828-1176, C1007R;R1008P;Q1011M)
Outline: as §1

PUM1 PUF domain R5-LWS = PUM1 PUF domain R5-LWS (Homo sapiens, UniProt Q14671 828-1176, C1007L;R1008W;Q1011S)
PUM1 PUF domain R5-LWS, sequence (Q14671 828-1176 C1007L/R1008W/Q1011S): as the sequence (Q14671 828-1176 N1122L/Q1126F) above, with C180L, R181W, Q184S, L295N, F299Q counted along it
Outline: as §1

PUM1 PUF domain R5-HHH = PUM1 PUF domain R5-HHH (Homo sapiens, UniProt Q14671 828-1176, C1007H;R1008H;Q1011H)
PUM1 PUF domain R5-HHH, sequence (Q14671 828-1176 C1007H/R1008H/Q1011H): as the sequence (Q14671 828-1176 N1122L/Q1126F) above, with C180H, R181H, Q184H, L295N, F299Q counted along it
Outline: as §1

PUM1 PUF domain R5-QHV = PUM1 PUF domain R5-QHV (Homo sapiens, UniProt Q14671 828-1176, C1007Q;R1008H;Q1011V)
PUM1 PUF domain R5-QHV, sequence (Q14671 828-1176 C1007Q/R1008H/Q1011V): as the sequence (Q14671 828-1176 N1122L/Q1126F) above, with C180Q, R181H, Q184V, L295N, F299Q counted along it
Outline: as §1

PUM1 PUF domain R1-IWR = PUM1 PUF domain R1-IWR (Homo sapiens, UniProt Q14671 828-1176, S863I;R864W;Q867R)
PUM1 PUF domain R1-IWR, sequence (Q14671 828-1176 S863I/R864W/Q867R): as the sequence (Q14671 828-1176 N1122L/Q1126F) above, with S36I, R37W, Q40R, L295N, F299Q counted along it
Outline: as §1

PUM1 PUF domain R3-SRN = PUM1 PUF domain R3-SRN (Homo sapiens, UniProt Q14671 828-1176, C935S;Q939N)
Outline: as §1

PUM1 PUF domain R3-IWY = PUM1 PUF domain R3-IWY (Homo sapiens, UniProt Q14671 828-1176, C935I;R936W;Q939Y)
PUM1 PUF domain R3-IWY, sequence (Q14671 828-1176 C935I/R936W/Q939Y): as the sequence (Q14671 828-1176 N1122L/Q1126F) above, with C108I, R109W, Q112Y, L295N, F299Q counted along it
Outline: as §1

PUM1 PUF domain R4-DYM = PUM1 PUF domain R4-DYM (Homo sapiens, UniProt Q14671 828-1176, N971D;H972Y;Q975M)
Outline: as §1

PUM1 PUF domain R1-LWK = PUM1 PUF domain R1-LWK (Homo sapiens, UniProt Q14671 828-1176, S863L;R864W;Q867K)
Outline: as §1

PUM1 PUF domain R1-RRI = PUM1 PUF domain R1-RRI (Homo sapiens, UniProt Q14671 828-1176, S863R;Q867I)
PUM1 PUF domain R1-RRI, sequence (Q14671 828-1176 S863R/Q867I): as the sequence (Q14671 828-1176 N1122L/Q1126F) above, with S36R, Q40I, L295N, F299Q counted along it
Outline: as §1

PUM1 PUF domain R4-DFS = PUM1 PUF domain R4-DFS (Homo sapiens, UniProt Q14671 828-1176, N971D;H972F;Q975S)
Outline: as §1

PUM1 PUF domain R4-FNA = PUM1 PUF domain R4-FNA (Homo sapiens, UniProt Q14671 828-1176, N971F;H972N;Q975A)
Outline: as §1

PUM1 PUF domain R5-TEE = PUM1 PUF domain R5-TEE (Homo sapiens, UniProt Q14671 828-1176, C1007T;R1008E;Q1011E)
PUM1 PUF domain R5-TEE, sequence (Q14671 828-1176 C1007T/R1008E/Q1011E): as the sequence (Q14671 828-1176 N1122L/Q1126F) above, with C180T, R181E, Q184E, L295N, F299Q counted along it
Outline: as §1

[1] = target: PUM1 PUF domain R2-VFQ R3-THE R4-TFR (Homo sapiens, UniProt Q14671 828-1176, N899V;Y900F;C935T;R936H;Q939E;N971T;H972F;Q975R)
PUM1 PUF domain R2-VFQ R3-THE R4-TFR, sequence (Q14671 828-1176 N899V/Y900F/C935T/R936H/Q939E/N971T/H972F/Q975R): as the sequence (Q14671 828-1176 N1122L/Q1126F) above, with N72V, Y73F, C108T, R109H, Q112E, N144T, H145F, Q148R, L295N, F299Q counted along it
Outline: as §1

PUM1 PUF domain R8-SWQ = PUM1 PUF domain R8-SWQ (Homo sapiens, UniProt Q14671 828-1176, N1122S;Y1123W)
Outline: as §1

PUM1 PUF domain R3-SCK = PUM1 PUF domain R3-SCK (Homo sapiens, UniProt Q14671 828-1176, C935S;R936C;Q939K)
Outline: as §1

PUM1 PUF domain R3-RAR = PUM1 PUF domain R3-RAR (Homo sapiens, UniProt Q14671 828-1176, C935R;R936A;Q939R)
Outline: as §1

PUM1 PUF domain R2-LIM, sequence (Q14671 828-1176 N899L/Y900I/Q903M): as the sequence (Q14671 828-1176 N1122L/Q1126F) above, with N72L, Y73I, Q76M, L295N, F299Q counted along it

Sequence: GGCUAGAACUAGUGGAUCCCCCGGCGCCCGGCGGCUCGAGCCCGGGUAAGUGUAAAGAGUCUGCAUGCCGCCGGGCGCCAUGCCUGCAGGUCGACUCUAGAAAACAUG
- binding signal (PUM1 PUF domain R2-LIM): 3.94 log2 enrichment (interaction score)

Sequence: GGCUAGAACUAGUGGAUCCCCCGGCGCCCGGCGGCUCGAGCCCGGGUAAGCGUAAAUAGUCUGCAUGCCGCCGGGCGCCAUGCCUGCAGGUCGACUCUAGAAAACAUG
- binding signal (PUM1 PUF domain R8-LYF): 2.3 log2 enrichment (interaction score)
- binding signal (PUM1 PUF domain R8-HWP): 5.59 log2 enrichment (interaction score)

Sequence: GGCUAGAACUAGUGGAUCCCCCGGCGCCCGGCGGCUCGAGCCCGGGUAAGUGUUAAUAGUCUGCAUGCCGCCGGGCGCCAUGCCUGCAGGUCGACUCUAGAAAACAUG
- binding signal (PUM1 PUF domain R5-RPM): 2.25 log2 enrichment (interaction score)
- binding signal (PUM1 PUF domain R5-LWS): 2.93 log2 enrichment (interaction score)
- binding signal (PUM1 PUF domain R5-HHH): 5.29 log2 enrichment (interaction score)
- binding signal (PUM1 PUF domain R5-QHV): 3.88 log2 enrichment (interaction score)

Sequence: GGCUAGAACUAGUGGAUCCCCCGGCGCCCGGCGGCUCGAGCCCGGGUAAGUGUCAAUAGUCUGCAUGCCGCCGGGCGCCAUGCCUGCAGGUCGACUCUAGAAAACAUG
- binding signal (PUM1 PUF domain R5-LWS): 2.81 log2 enrichment (interaction score)

Sequence: GGCUAGAACUAGUGGAUCCCCCGGCGCCCGGCGGCUCGAGCCCGGGUAAGUGUAAAUUGUCUGCAUGCCGCCGGGCGCCAUGCCUGCAGGUCGACUCUAGAAAACAUG
- binding signal (PUM1 PUF domain R1-IWR): 1.52 log2 enrichment (interaction score)

Sequence: GGCUAGAACUAGUGGAUCCCCCGGCGCCCGGCGGCUCGAGCCCGGGUAAGUGUAAGUAGUCUGCAUGCCGCCGGGCGCCAUGCCUGCAGGUCGACUCUAGAAAACAUG
- binding signal (PUM1 PUF domain R3-SRN): 1.88 log2 enrichment (interaction score)
- binding signal (PUM1 PUF domain R3-IWY): 1.76 log2 enrichment (interaction score)

Sequence: GGCUAGAACUAGUGGAUCCCCCGGCGCCCGGCGGCUCGAGCCCGGGUAAGUGUACAUAGUCUGCAUGCCGCCGGGCGCCAUGCCUGCAGGUCGACUCUAGAAAACAUG
- binding signal (PUM1 PUF domain R4-DYM): 5.08 log2 enrichment (interaction score)

Sequence: GGCUAGAACUAGUGGAUCCCCCGGCGCCCGGCGGCUCGAGCCCGGGUAAGUGUAAAUCGUCUGCAUGCCGCCGGGCGCCAUGCCUGCAGGUCGACUCUAGAAAACAUG
- binding signal (PUM1 PUF domain R1-LWK): 4.58 log2 enrichment (interaction score)
- binding signal (PUM1 PUF domain R1-RRI): 3.61 log2 enrichment (interaction score)
- binding signal (PUM1 PUF domain R1-IWR): 2.56 log2 enrichment (interaction score)

Sequence: GGCUAGAACUAGUGGAUCCCCCGGCGCCCGGCGGCUCGAGCCCGGGUAAGUGUAUAUAGUCUGCAUGCCGCCGGGCGCCAUGCCUGCAGGUCGACUCUAGAAAACAUG
- binding signal (PUM1 PUF domain R4-DFS): 6.8 log2 enrichment (interaction score)
- binding signal (PUM1 PUF domain R4-FNA): 2.23 log2 enrichment (interaction score)

Sequence: GGCUAGAACUAGUGGAUCCCCCGGCGCCCGGCGGCUCGAGCCCGGGUAAGUGUGAAUAGUCUGCAUGCCGCCGGGCGCCAUGCCUGCAGGUCGACUCUAGAAAACAUG
- binding signal (PUM1 PUF domain R5-LWS): 1.62 log2 enrichment (interaction score)
- binding signal (PUM1 PUF domain R5-TEE): 3.25 log2 enrichment (interaction score)

Sequence: GGCUAGAACUAGUGGAUCCCCCGGCGCCCGGCGGCUCGAGCCCGGGUAAGUGUACGAAGUCUGCAUGCCGCCGGGCGCCAUGCCUGCAGGUCGACUCUAGAAAACAUG
- binding signal [1]: 3.9 log2 enrichment (interaction score)

Sequence: GGCUAGAACUAGUGGAUCCCCCGGCGCCCGGCGGCUCGAGCCCGGGUAAGUGUAAAUAGUCUGCAUGCCGCCGGGCGCCAUGCCUGCAGGUCGACUCUAGAAAACAUG
- binding signal (PUM1 PUF domain R4-DFS): 6.43 log2 enrichment (interaction score)
- binding signal (PUM1 PUF domain R8-SWQ): 4.66 log2 enrichment (interaction score)
- binding signal (PUM1 PUF domain R4-DYM): 4.83 log2 enrichment (interaction score)
- binding signal (PUM1 PUF domain R3-SRN): 4.26 log2 enrichment (interaction score)
- binding signal (PUM1 PUF domain R5-LWS): 2.04 log2 enrichment (interaction score)

Sequence: GGCUAGAACUAGUGGAUCCCCCGGCGCCCGGCGGCUCGAGCCCGGGUAAGUGUAAUUAGUCUGCAUGCCGCCGGGCGCCAUGCCUGCAGGUCGACUCUAGAAAACAUG
- binding signal (PUM1 PUF domain R3-SCK): 3.52 log2 enrichment (interaction score)
- binding signal (PUM1 PUF domain R3-RAR): 3.75 log2 enrichment (interaction score)
- binding signal (PUM1 PUF domain R3-IWY): 3.36 log2 enrichment (interaction score)
